From PubChem
IL1B secr inh = qHTS for Inhibitors of Inflammasome Signaling: IL-1-beta AlphaLISA Primary Screen; THP-1 LPS/ATP IL-1B secretion, AlphaLISA, 16 h; stronger effect = lower value; activity change, % at 57.5 µM; actives 4.7% (n = 360,000); AID 743279, 2014; in the data active means activity change below about -50%; inconclusive means mostly about -30% to -49%
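Secreted IL-1B measured by AlphaLISA bead assay after 16 h compound exposure of THP-1 cells; compounds (final up to 57.5 uM) added 1 h before LPS (250 ng/mL) and ATP (1.25 mM) stimulation; lower signal means less secretion.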
TDP1 cell noCPT = qHTS for Inhibitors of human tyrosyl-DNA phosphodiesterase 1 (TDP1): qHTS in cells in absence of CPT. DT40 Tdp1-/- hTDP1 cells, no CPT, ATP luminescence, 48 h. Potency, µM (titrated, usually from 46.2 µM), inactives show at the highest dose activity change, negative = growth inhibition, hits mostly inhibitors. actives 15% (n = 420,000). AID 686978, 2013; further: potency means the concentration at half of the fitted maximal effect; nearly all actives have a fitted effect of over 55% in size
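No-CPT arm: Tdp1-/-;hTDP1 DT40 cells (400/well) plus compounds, incubated ≥48 hr at 37 °C. Readout CellTiter-Glo luminescence.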
TDP1 cell CPT = qHTS for Inhibitors of human tyrosyl-DNA phosphodiesterase 1 (TDP1): qHTS in cells in presence of CPT; chicken DT40 Tdp1-/-;hTDP1 cells + 20 nM CPT, ATP luminescence, 48 h; actives 12% (n = 420,000); Potency, µM (highest dose often 46.2 µM), inactives show at the highest dose activity change, negative = growth inhibition, usual class: inhibitors; AID 686979, 2013; further: potency means the concentration at half of the fitted maximal effect; nearly all actives have a fitted effect of over 55% in size
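Cell growth measured by CellTiter-Glo luminescence after a minimum 48 h, 37 C compound exposure with 20 nM CPT in Tdp1-knockout DT40 cells stably expressing hTDP1, seeded 400/well; qHTS titration format.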
Six1-Eya2 blk = qHTS Assay for Inhibitors of the Six1/Eya2 Interaction; AID 651725, 2012; Homeobox protein SIX1 (Homo sapiens) + Protein phosphatase EYA2 (Homo sapiens), …; AlphaScreen GST-Six1/His-Eya2 binding, biochemical; stronger effect = lower value; actives 0.56% (n = 360,000); activity change, % (concentration not given with the values); in the data active means activity change below about -65%; inconclusive means mostly about -30% to -63%
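AlphaScreen luminescence read after one hour at 37 °C in darkness. Pin-transferred compounds met GST-Six1 and His-Eya2 protein (5X stock 250 nM/500 nM) plus glutathione donor and Ni-chelate acceptor beads (5X, 50 ug/mL).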
CtBP-E1A blk = qHTS Assay for Inhibitors of the CtBP/E1A Interaction; AlphaScreen GST-E1A/His-CtBP binding, 1536-well; stronger effect = lower value; activity change, % (no concentration beside the values); actives 0.49% (n = 340,000); in the data active means activity change below about -65%; inconclusive means mostly about -30% to -63%
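Protein mix (5X: 125 nM each GST-E1A, His-CtBP) was incubated with pinned compound 2 h at 37 deg C in dark, in 50 mM Tris pH 8.0 buffer with 300 mM NaCl. Glutathione donor and nickel acceptor beads followed; AlphaScreen signal read after 1 h.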
TDP1 block = qHTS Assay for Inhibitors of Tyrosyl-DNA Phosphodiesterase (TDP1); recombinant TDP1, AlphaScreen DNA substrate cleavage; Potency, µM (series often up to 130 µM), inactives show at the highest dose activity change, negative = inhibition, hits mostly inhibitors; actives 0.28% (n = 350,000); further: potency means the concentration at half of the fitted maximal effect; nearly all actives have a fitted effect of over 40% in size
Target sequence (Q9NUW8 whole entry, looked up): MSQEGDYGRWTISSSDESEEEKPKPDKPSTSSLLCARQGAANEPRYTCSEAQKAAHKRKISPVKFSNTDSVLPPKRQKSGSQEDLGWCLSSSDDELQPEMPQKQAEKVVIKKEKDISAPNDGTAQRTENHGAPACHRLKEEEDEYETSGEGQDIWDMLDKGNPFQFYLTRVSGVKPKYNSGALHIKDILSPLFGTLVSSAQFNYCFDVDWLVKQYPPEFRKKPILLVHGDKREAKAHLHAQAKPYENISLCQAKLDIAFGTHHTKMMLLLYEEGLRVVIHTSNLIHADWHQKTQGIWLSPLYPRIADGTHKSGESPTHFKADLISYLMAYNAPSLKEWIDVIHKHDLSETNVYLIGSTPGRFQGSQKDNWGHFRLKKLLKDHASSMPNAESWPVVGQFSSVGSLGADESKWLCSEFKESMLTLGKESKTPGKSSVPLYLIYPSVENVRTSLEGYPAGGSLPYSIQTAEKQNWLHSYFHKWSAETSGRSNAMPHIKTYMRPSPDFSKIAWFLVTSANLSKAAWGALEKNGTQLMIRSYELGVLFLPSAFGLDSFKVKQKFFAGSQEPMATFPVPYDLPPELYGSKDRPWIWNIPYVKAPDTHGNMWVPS
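AlphaScreen read-out: signal falls as enzyme removes the 3' tyrosine-FITC from a 5'-biotinylated DNA oligo (15 nM, 5 min, RT). Enzyme was E. coli-made recombinant Tdp1 at 1 nM, exposed to compound for 15 min beforehand; beads 10 ug/ml, 10 min.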
Numbers without * were called inactive; ? = inconclusive; . = not tested or not shown; [ ] = remark or other dose. This is a sample that favours compounds with a hit; in the whole collection about 18% have one here. Unless noted, the call rests on the fitted dose curve; in most records, active means well fitted curve in the direction sought with a large enough effect; inconclusive means small, poorly fitted or top-dose-only effect, or another doubt; inactive means no such curve, though single readings can be large; an effect the other way counts as inactive or inconclusive. On the % scale 0 is the no-effect control and ±100 the full control effect.

SMILES	IL1B secr inh	TDP1 cell noCPT	TDP1 cell CPT	Six1-Eya2 blk	CtBP-E1A blk	TDP1 block
O=C(NCc1ccc2c(c1)OCO2)c1nn(-c2ccccc2)c(=O)c2ccccc12	1	?	?	-3	2	4%
CCC(=O)OC1=C(C(C)=O)N(Cc2ccccc2)S(=O)(=O)c2ccccc21	.	?	18µM*	.	.	3%
C=CCc1ccc(OCCCOc2ccc(C(=O)O)cc2)c(OC)c1	44	-3%	5%	-1	5	2%
CC(CCc1ccc(O)cc1)N1CCC(Oc2ccc(C(=O)N3CCCC3)cc2)CC1 (centres undefined)	-6	-4%	7%	3	-1	2%
COc1ccc2c(c1OC)c(=O)n1c3ccc(OC(C)C(=O)NCCN4CCOCC4)cc3c3ccnc2c31 (centres undefined)	?	23µM*	16µM*	-2	-10	.
CCOc1ccc(C(=O)NC(=S)Nc2ccc(N3CCCCC3)cc2)cc1[N+](=O)[O-]	9	?	12µM*	-27	?	8%
O=C(CCc1nnc(Cc2ccc(-c3ccccc3)cc2)o1)NCCc1cccnc1	0	18µM*	?	-3	.	5%
COc1ccc(NC(=O)c2nc(-c3ccc(C)cc3)n3c2CCCCC3)c(OC)c1	.	-20%	6%	.	.	4%
CCc1nn2c(=O)cc(COc3cccc(NC(=O)c4ccco4)c3)nc2s1	-10	?	21µM*	-2	-10	50µM*
CCSc1oc(-c2ccc(F)cc2)nc1S(=O)(=O)c1ccc(C)cc1	.	16µM*	-102%	.	.	-3%
Cc1ccc(CN2CCOCCS2(=O)=O)cc1	.	?	-25%	.	.	.
O=C(NC(=S)Nc1ccccc1N1CCCC1)c1ccc(-c2cccc([N+](=O)[O-])c2)o1	?	?	?	?	?	3%
Cc1ccc2nc(SCC(=O)Nc3ccc(Br)cc3)nc(=O)n2c1	?	-29%	?	3	-2	15%
CC(C)=N/N=C1/NC(=O)C(c2ccccc2)S1 (centres undefined)	0	16µM*	?	-18	-2	.
CCCNC(=O)c1c(N)n(-c2cccc(OC)c2)c2nc3ccccc3nc12	-71*	?	?	16	10	-10%
O=C(N/N=C/c1ccoc1)c1cc(O)cc(O)c1	-3	-13%	1%	?	-18	2.8µM*
CCN1C(=O)[C@H]2[C@@H](c3ccc(C)cc3)N3C(=O)N(c4cccc(Br)c4)C(=O)[C@@]3(C)[C@H]2C1=O	26	?	?	8	10	.
COc1ccc(C(=O)Cn2c(N3CCOCC3)nc3c2c(=O)n(C)c(=O)n3C)cc1	.	.	.	.	.	6%
COc1ccc(CCNC(=O)CCN2C(=O)[C@@H]3Cc4ccccc4CN3C2=O)cc1OC	10	-41%	-9%	5	.	4%
O=C1c2cccc3cccc(c23)N1Cc1cccc(F)c1	-15	-30%	4%	62	110	79µM*
O=C(O)c1cccc(-c2csc(C(O)c3ccccc3)n2)c1 (centres undefined)	11	1%	-3%	8	7	.
CCC(=O)N1CCN(c2ccc(NC(=O)COc3cccc(C)c3C)cc2)CC1	19	18µM*	?	-3	-19	-14%
COc1ccc(C2C=CC(=O)CC2)c(OC)c1 (centres undefined)	-76*	?	?	-1	1	.
COc1ccc(OC)c(Cc2nnc(CCC(=O)N3CCC(N4CCCCC4)CC3)o2)c1	-13	-9%	0%	5	8	-6%
CCOC(=O)c1ccc(NS(=O)(=O)c2cc(Br)cc3c2N(C(C)=O)C(C)C3)cc1 (centres undefined)	.	8.2µM*	9.2µM*	.	.	3%
SMILES	IL1B secr inh	TDP1 cell noCPT	TDP1 cell CPT	Six1-Eya2 blk	CtBP-E1A blk	TDP1 block
Cn1c(=O)cc(C(=O)N/N=C/c2ccc(Cl)cc2)[nH]c1=O	12	-2%	-106%	-4	-20	9%
Cc1c(C(=O)NCC2CCCO2)sc2nc(-c3ccc(F)cc3)cn12 (centres undefined)	-27	?	15µM*	-6	-27	3%
Cn1c(=O)n(C)c2cc(N3CCOCC3)c(NS(=O)(=O)c3ccc(Br)cc3)cc21	.	?	15µM*	.	.	-4%[12.3 µM]
CN1CCN(c2ncc3nc(CCc4ccccc4)c(=O)n(Cc4cccs4)c3n2)CC1	.	21µM*	?	.	.	.
CCc1c(C#N)c(SCCC(=O)Nc2ccc(C)cc2)nc2c1C(=O)CC(C)(C)C2	-17	?	?	5	-2	-7%
Cc1cccc(NC2=C(NCCO)C(=O)c3ccccc3C2=O)c1	-57*	21µM*	16µM*	-67*	-24	10%
Fc1ccccc1N1CCN(c2ncnc3[nH]ncc23)CC1	-14	?	15µM*	-3	0	9%
COc1ccccc1CNc1cc(C)nc2nc(-c3ccc(C)cc3)nn12	.	.	.	.	.	3%
O=C(c1ccncc1)c1ccc(N2CCN(C3CC(=O)N(Cc4cccs4)C3=O)CC2)cc1 (centres undefined)	-3	23µM*	16µM*	1	2	7%
OCCC1CN(Cc2nc(-c3ccccc3)cs2)CCN1CCc1ccccc1 (centres undefined)	-5	21µM*	?	-9	-2	.
CCOc1cc(/C=C2/SC(=S)N(Cc3ccccc3)C2=O)ccc1O	-7	?	?	-1	.	12%
Cc1cc(S(=O)(=O)Nc2ccc3cn[nH]c3c2)c(C)cc1Cl	16	4.6µM*	-30%	-7	2	7%
